Results as given in PubChem BioAssay AID651965 (National Center for Advancing Translational Sciences (NCATS), 2013).
The campaign covered roughly 340,000 compounds. About 6,400 (1.9%) were called active. Where a call stands in place of a potency, no number is given. Another 4% or so got no clear call; they are omitted. The sample holds actives, similar compounds and a random draw of the others, so the mix is not that of the screen. Calls follow the shape of the dose curve; as a rule, active = well fitted falling curve with a large enough effect; inconclusive = small, poorly fitted or top-dose-only effect; inactive = no such curve, though single readings can be large or run the other way.

Biological target: ATP-dependent Clp protease proteolytic subunit (Bacillus subtilis (strain 168)) (UniProt P80244)
Test: qHTS Assay for Activators of ClpP; also: the source files actives as falling curves though it sought activators and does not explain the sign; nearly all actives have a fitted effect of over 65% in size
Conditions: purified B. subtilis ClpP, FRET peptide cleavage, 20 min; series mostly up to 57.5 µM
In short: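 ClpP 10 microg/mL final, pH 8 Tris/KCl buffer with BSA, glycerol, Tween-20; compound pinned in; FRET-FV substrate; RT 20 min; Ex320/Em430; ΔFRET vs ADEP 5.8 microM, DMSO, no enzyme.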
Potency is read from the fitted curve at half-maximal effect.

Row | SMILES | Potency
1 | OC(CBr)C[n+]1cccc2cc(Br)ccc21 (stereo not given) | inactive
2 | CCOc1ccc(NC(=O)CSc2nnc3c(n2)[nH]c2ccc(S(=O)(=O)N4CCOCC4)cc23)cc1 | inactive
3 | Cc1ccc(Nc2ccc(C(N)=O)cc2[N+](=O)[O-])cc1 | 12.6 µM (active)
4 | CN(C(=O)c1cc2c(=O)n3ccccc3nc2s1)C1CCCCC1 | 3.16 µM (active)
5 | C=C1C(=O)[C@]23C[C@H]1CCC2[C@@]1(C)C(C[C@@H]3O)[C@](C)(C(=O)O)CC[C@@H]1O (stereo not given in full) | inactive
6 | CC(C)(C)NC(=O)COc1ccc(CNc2ccc3[nH]c(=O)[nH]c3c2)cc1 | 22.4 µM (active)
7 | NC(=O)Nc1ccc(/C=C/c2ccnc3ccccc23)cc1 | inactive
8 | COc1ccc(CCn2c3c(c(=O)[nH]c2=S)CN(C(C)C)CN3)cc1OC | inactive
9 | O=C(CCC1CCCN(C(=O)Cc2ccc(F)cc2)C1)N1CCN(c2ccccn2)CC1 (stereo not given) | inactive
10 | Cc1ccc(NC(=O)CN(C)C(=O)COC(=O)c2nccnc2N)cc1 | inactive
11 | CC(CCCc1ccccc1)NC(=O)c1nn(-c2ccc(Cl)cc2)nc1CO (stereo not given) | 31.6 µM (active)
12 | CCCOc1ccc(-c2cccc(NS(=O)(=O)c3ccccc3)c2)nn1 | inactive
13 | COc1cccc(-c2nnc(SCC(=O)N3CCC(C)CC3)o2)c1 | inactive
14 | Cc1ccc(CNC(=O)CSC2=Nc3ccccc3C3=NC(C)C(=O)N23)cc1 (stereo not given) | inactive
15 | COc1ccc(C2Nc3ccccc3C(=O)N2Cc2ccccc2)cc1Cn1nnc2ccccc21 (stereo not given) | 35.5 µM (active)
16 | Cc1ccc(-c2ccc(=O)n(CC(=O)NCCCN3CCCCC3)n2)cc1 | 14.1 µM (active)
17 | CN(C)c1cccc2ccccc12 | inactive
18 | COC(=O)[C@]12CCCCC=C1N(CCC1=CCCCC1)C(=O)[C@H](CC(=O)NCC1CCCCC1)C2 | inactive
19 | COc1cc2[nH]c(=O)n(Cc3ccc(C(=O)NC4CCN(Cc5ccccc5)CC4)cc3)c(=O)c2cc1OC | inactive
20 | Cc1cc(Br)cn2c(Cc3ccsc3)c(-c3ccc(C#N)cc3)nc12 | inactive
21 | COc1ccccc1/C=C/C(=O)NC(=S)N1CCOCC1 | inactive
22 | CN1OC[C@@H]2CN(C(=O)c3cccnc3)[C@H](c3ccc(N4CCCCC4)cc3)C[C@@H]21 | inactive

Row | SMILES | Potency
23 | Cc1ccc(CN(C(=O)c2ccccc2[N+](=O)[O-])c2ccccn2)cc1 | inactive
24 | Cc1cccn2c(=O)c3cc(C(=O)N4COCC4(C)C)n(C)c3nc12 | 28.2 µM (active)
25 | CC(C)(C)C(=O)c1c(N)[nH]c(C(=O)c2ccccc2)c1-c1ccc(F)cc1 | inactive
26 | CCCCCn1nnnc1C1c2ccccc2C(=O)N1Cc1ccco1 (stereo not given) | inactive
27 | CCc1oc(-c2ccc(OC)cc2)c(C(=O)OCCCCCO)c1C(C)OCCO (stereo not given) | inactive
28 | CC(=O)C1=C(O)C(=O)N(c2ccc(Br)cc2)C1c1ccc([N+](=O)[O-])cc1 (stereo not given) | inactive
29 | O=C(C(=O)N1CCC(c2ccccc2)CC1)c1ccccc1 | inactive
30 | COc1ccc(Cl)cc1NC(=O)CNc1ccccc1F | inactive
31 | CC1(C)OC(=O)C2=C(C[C@@H](C3CCCC3)O[C@@H]2c2ccc(Cl)cc2)O1 | inactive
32 | CCCC1OC23CCCCC2C(C#N)(C#N)C1(C#N)C(=N)O3 (stereo not given) | 20 µM (active)
33 | Cc1nc(SCC(=O)NC2CCCCC2C)c(C#N)c(C)c1C (stereo not given) | inactive
34 | Cc1nn(CC(=O)O)c(=O)c2cc3cc(F)ccc3n12 | 28.2 µM (active)
35 | NC(c1csc(NC(=O)Nc2ccccc2Oc2ccccc2)n1)c1ccccc1Cl (stereo not given) | inactive
36 | CC1(C)C=Cc2c(ccc(C(=O)/C=C/c3ccccc3)c2O)O1 | inactive
37 | CCCc1ccc(S(=O)(=O)N2CCN(C(=O)c3cc(C)on3)CC2)cc1 | inactive
38 | Cc1cccc(CNC(=O)c2sc(=O)n(Cc3ccccc3C)c2C)c1 | inactive
39 | O=C(NCC(c1cccs1)N1CCOCC1)c1cc(-c2ccccn2)nc2ccccc12 (stereo not given) | inactive
40 | Cc1ccc(C)c(OCCC(=O)OCC(=O)c2ccc3c(c2)NC(=O)CO3)c1 | inactive
41 | Cc1ccc(S(=O)(=O)N2CCN(c3nc(-n4cnc5ccccc54)nc4ccccc34)CC2)cc1 | inactive
42 | CCOC(=O)N1CCN(CCC(=O)Nc2cc(OC)ccc2OC)CC1 | inactive
43 | O=C1COc2ccc(C(=O)COC(=O)c3ccccc3Cl)cc2N1 | inactive
44 | O=C(c1ccc2c(=O)n(Cc3ccco3)c(=S)[nH]c2c1)N1CCCC1 | inactive

Row | SMILES | Potency
45 | O=C(NCCCN1CCOCC1)c1cn(-c2ccccc2)nc1-c1ccc(F)cc1 | inactive
46 | CC(C(=O)O)N1C(=O)c2cccc3cccc1c23 (stereo not given) | inactive
47 | COc1ccc(OCC(=O)Nc2nnc(-c3ccco3)s2)cc1 | inactive
48 | C[C@@H]1Cn2cnc(C(=O)Nc3ccc(CNC(=O)OC(C)(C)C)cc3)c2C(=O)N1 | inactive
49 | CCc1nc2ccc(C(=O)N3CCN(c4cccc(Cl)c4)CC3)cc2nc1CC | inactive
50 | CN(C)C1CN(Cc2cn(Cc3ccccc3)nn2)S(=O)(=O)C1 (stereo not given) | inactive
51 | Nc1ncnc2c1ncn2[C@@H]1O[C@H](CNC(=O)[C@H](N)Cc2cccnc2)[C@@H](O)[C@H]1O | inactive
52 | O=S(=O)(c1ccc(Cl)cc1)c1nnn2c1nc(NC1CCCC1)c1sccc12 | 25.1 µM (active)
53 | NC1=CC(=O)C(=O)c2cccnc21 | inactive
54 | Cc1cc(OCC(=O)Nc2nccs2)c2c(C)c(C)c(=O)oc2c1 | 31.6 µM (active)
55 | C[C@@H]1CN([C@@H](C)CO)C(=O)c2c(c3ccccc3n2C)-c2ccccc2CO[C@H]1CN(C)C(=O)C1CC1 | inactive
56 | Cc1cc(Br)cn2c(Cc3cccc(F)c3)c(-c3cccc(Br)c3)nc12 | inactive
57 | CC(=O)NCCNC(=O)c1cc(-c2cccc3ccccc23)nc2ccccc12 | inactive
58 | CC(=O)Nc1ccc(S(=O)(=O)N2CCN(c3ccccc3)CC2)cc1 | inactive
59 | COc1ccc(N2C(=O)c3cccc4cccc(c34)C2=O)nn1 | 15.8 µM (active)
60 | CCN1C(=O)[C@H]2[C@@H](c3ccccc3)N[C@]3(CCCN(Cc4ccc(C)cc4)C3=O)[C@H]2C1=O | inactive
61 | CC1(C(=O)NS(=O)(=O)C2CC2)CCCN(C(=O)CSc2ccccc2)C1 (stereo not given) | inactive
62 | O=C(OC1CCOC1=O)c1ccc(-c2nc3ccccc3s2)s1 (stereo not given) | 17.8 µM (active)
63 | N#Cc1nc(COc2ccc(Cl)cc2)oc1N1CCCC1 | inactive
64 | COc1ccc(C2=CC(c3ccccc3Cl)n3nc(-c4ccc(Cl)cc4)nc3N2)cc1 (stereo not given) | inactive
65 | COc1cc(OC)c(/C=C/c2ccnc3ccccc23)c(OC)c1 | inactive
